Assay outcomes (PubChem)
LRH-1 inv ag: LRH-1 (NR5A2) inverse agonists, primary screen, cell-based, luminescence, HEK293T, StAR-luciferase reporter | 360,000 tested, 0.13% active | LRH-1 transfected, 24 h | inhibition, % at 3.6 µM | Nuclear receptor subfamily 5 group A member 2 (Homo sapiens), O00482;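 active = inhibition above the mean inhibition of all tested compounds plus 3 SD, cut at about 73% in these data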
SRC2 inh: inhibition of GAL4-SRC2 driven luciferase reporter, primary screen, SRC2 inhibitor project, cell-based, luminescence; HEK293 GAL4-SRC2 luciferase reporter; inhibition, % at 9 µM; 370,000 tested, 0.17% active;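 active = inhibition above the mean inhibition of all tested compounds plus 3 SD, set per campaign, cut at about 52% in these data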
Target sequence (Q15596 whole entry, looked up, the tested form may be a part): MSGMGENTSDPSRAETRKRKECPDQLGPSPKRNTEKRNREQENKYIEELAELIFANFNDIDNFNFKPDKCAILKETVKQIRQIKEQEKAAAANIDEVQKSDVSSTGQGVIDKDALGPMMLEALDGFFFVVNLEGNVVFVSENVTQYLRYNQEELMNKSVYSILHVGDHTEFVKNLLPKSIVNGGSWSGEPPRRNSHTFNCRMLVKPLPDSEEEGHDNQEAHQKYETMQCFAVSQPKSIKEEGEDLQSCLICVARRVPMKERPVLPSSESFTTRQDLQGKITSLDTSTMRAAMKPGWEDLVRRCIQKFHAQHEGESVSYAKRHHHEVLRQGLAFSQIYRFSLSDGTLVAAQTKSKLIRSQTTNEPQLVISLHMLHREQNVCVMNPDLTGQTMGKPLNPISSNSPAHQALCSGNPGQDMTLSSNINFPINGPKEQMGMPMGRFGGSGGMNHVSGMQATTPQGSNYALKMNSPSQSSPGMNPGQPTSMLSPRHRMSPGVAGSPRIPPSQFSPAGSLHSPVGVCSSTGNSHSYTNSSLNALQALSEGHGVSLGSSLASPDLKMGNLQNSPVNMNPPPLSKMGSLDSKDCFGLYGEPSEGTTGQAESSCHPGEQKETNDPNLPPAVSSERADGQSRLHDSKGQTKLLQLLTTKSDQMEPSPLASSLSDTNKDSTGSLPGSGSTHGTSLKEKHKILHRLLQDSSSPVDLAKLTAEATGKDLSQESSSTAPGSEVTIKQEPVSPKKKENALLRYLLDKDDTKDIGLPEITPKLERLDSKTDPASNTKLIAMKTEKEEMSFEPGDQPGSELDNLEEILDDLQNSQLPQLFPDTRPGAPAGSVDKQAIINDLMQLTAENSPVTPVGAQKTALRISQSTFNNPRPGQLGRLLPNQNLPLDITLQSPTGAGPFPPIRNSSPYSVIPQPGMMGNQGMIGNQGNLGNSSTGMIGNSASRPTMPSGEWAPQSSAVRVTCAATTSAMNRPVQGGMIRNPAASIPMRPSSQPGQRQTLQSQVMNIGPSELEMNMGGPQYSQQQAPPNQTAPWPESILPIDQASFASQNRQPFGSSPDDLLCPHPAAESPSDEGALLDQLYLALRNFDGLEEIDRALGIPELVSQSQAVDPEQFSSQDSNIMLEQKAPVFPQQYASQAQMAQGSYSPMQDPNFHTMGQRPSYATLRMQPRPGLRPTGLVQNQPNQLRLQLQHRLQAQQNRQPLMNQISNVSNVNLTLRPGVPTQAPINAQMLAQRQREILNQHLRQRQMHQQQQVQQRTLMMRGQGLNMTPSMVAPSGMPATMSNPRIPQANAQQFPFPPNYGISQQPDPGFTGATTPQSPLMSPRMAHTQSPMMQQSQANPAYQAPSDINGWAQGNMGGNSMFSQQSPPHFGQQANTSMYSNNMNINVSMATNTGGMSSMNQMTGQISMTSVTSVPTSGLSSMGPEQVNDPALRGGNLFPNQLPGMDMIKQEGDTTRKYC
NCOA1 inh: SRC1 coactivator transcriptional activity inhibitors, primary screen, cell-based, luminescence; HEK293 GAL4-SRC1 luciferase reporter; Nuclear receptor coactivator 1 (Homo sapiens), Q15788; 360,000 tested, 0.12% active; AID 588354, 2011; inhibition, % at 3.6 µM;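 active = inhibition above the campaign mean plus 3 SD, with each screening campaign given its own cutoff, cut at about 60% in these data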
SRC3 inh: SRC3 coactivator transcriptional activity inhibitors, primary screen, cell-based, luminescence. 360,000 tested, 0.17% active. HEK293 GAL4-SRC3 luciferase reporter. Nuclear receptor coactivator 3 (Homo sapiens), Q9Y6Q9. inhibition, % at 3.6 µM;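 active = inhibition above a per-campaign cutoff, the mean of all compounds plus 3 SD, cut at about 60% in these data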;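 note: higher means less SRC3-driven luciferase light from the GAL4 reporter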
NR2F2 inh: NR2F2 transcriptional activity inhibitors, primary screen, cell-based, luciferase reporter, HEK293T, luminescence. COUP transcription factor 2 (Homo sapiens), P24468. HEK293T NGFI-A luciferase reporter. inhibition, % at 8.6 µM. 370,000 tested, 0.7% active. AID 686940, 2013;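 active = inhibition above a per-plate cutoff, mean inhibition of test wells between control levels plus 3 SD, cut at about 38% in these data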;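 note: cells cotransfected with COUP-TFII expression vector driving the NGFI-A reporter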
Gli-Sufu block: Gli-Sufu pathway antagonists, primary screen, luciferase luminescence, Sufu-KO-LIGHT cells, uHTS | inhibition, % at 5 µM | Sufu-KO-LIGHT fibroblasts, Gli luciferase reporter luminescence | AID 588413, 2011 | 340,000 tested, 0.74% active;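 active = inhibition above about 55%, limit read from the data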
Gli-Sufu confirm: Gli-SUFU pathway antagonists, confirmation, single concentration, luciferase luminescence, Sufu-KO-LIGHT cells. shares compounds with Gli-Sufu block. Gli luciferase reporter. inhibition, % at 5 µM. 2,500 tested, 40% active;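 active = mean inhibition at 5 µM reaching about 45%, limit read from the data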
SufuKO cytotox: cytotoxicity in Sufu-KO-LIGHT cells, confirmation, cytotoxicity control for Gli-SUFU antagonist project, cell-based, ATP luminescence, single concentration. cytotoxicity, % at 5 µM. 2,500 tested, 32% active. shares compounds with Gli-Sufu block;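 active = mean cytotoxicity at 5 µM above about 25%, limit read from the data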;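 note: cells exposed to compound overnight for roughly 16 to 18 hours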
Wnt3a counter: Wnt3a reporter signal inhibition, confirmation, counter-screen for Gli-SUFU antagonist project, Wnt-LIGHT cells, luminescence, single concentration | shares compounds with Gli-Sufu block | Wnt3a-driven luciferase reporter | inhibition, % at 6.25 µM | 2,500 tested, 20% active | AID 651995, 2013;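 active = mean inhibition above about 25%, limit read from the data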
Large screens that a line does not name were inactive (follow-up assays come after a bar, where shown). This is a sample that favours compounds with a hit; in the whole collection about 1.3% have one here.

CCN1CCN(CC(=O)c2c(C)n(C)c3ccc(OC)cc23)CC1	Gli-Sufu block 62.5 | Gli-Sufu confirm inactive | SufuKO cytotox inactive | Wnt3a counter inactive
COc1ccc(CNCC(O)(c2ccccc2)c2ccccc2)cc1OC	none | Gli-Sufu confirm inactive | SufuKO cytotox inactive | Wnt3a counter inactive
Cc1ccccc1-n1c(=O)cc(N2CCc3ccccc32)[nH]c1=O	Gli-Sufu block 63 | Gli-Sufu confirm inactive | SufuKO cytotox inactive | Wnt3a counter inactive
COc1ccc(C(=O)N/N=C(\c2ccccc2)c2ccccn2)cc1	Gli-Sufu block 74 | Gli-Sufu confirm 51 | SufuKO cytotox inactive | Wnt3a counter 38
COc1ccc2nc3ccccc3nc2c1NC(=O)c1ccc(Cl)cc1Cl	Gli-Sufu block 71.4 | Gli-Sufu confirm inactive | SufuKO cytotox inactive | Wnt3a counter inactive
Cc1ccc(/C=N/Nc2nncc(-c3ccccc3)n2)o1	none
CCCn1c(SCC(=O)Nc2nc(-c3ccc(OC)cc3)cs2)nc2c1c(=O)n(C)c(=O)n2C	Gli-Sufu block 59 | Gli-Sufu confirm 51 | SufuKO cytotox inactive | Wnt3a counter inactive
CC(=O)NS(=O)(=O)c1ccc(NC(=S)NC(=O)C(C)C)cc1	Gli-Sufu block 93 | Gli-Sufu confirm inactive | SufuKO cytotox inactive | Wnt3a counter inactive
CCOc1ccc(NC(=O)CCCc2cc(-c3ccc(OCC)cc3)on2)cc1	none
CSc1ccc(S(=O)(=O)N2CCC(C(=O)Nc3cccnc3)CC2)cc1	Gli-Sufu block 76 | Gli-Sufu confirm inactive | SufuKO cytotox inactive | Wnt3a counter inactive
O=C(O)CCCCCN1C(=O)C2CCCCC2C1=O (stereo unspecified)	Gli-Sufu block 70 | Gli-Sufu confirm inactive | SufuKO cytotox inactive | Wnt3a counter inactive
CCOC(=O)c1ccc(N2C(=O)c3n[nH]c(-c4ccco4)c3C2c2cccc([N+](=O)[O-])c2)cc1 (stereo unspecified)	Gli-Sufu block 99 | Gli-Sufu confirm inactive | SufuKO cytotox inactive | Wnt3a counter inactive
Nc1cc(Nc2ccccc2)ccn1	none
Cc1ccc(C(=O)N2CCN(c3nc4ccccc4n3C)CC2)cc1	Gli-Sufu block 70.2 | Gli-Sufu confirm inactive | SufuKO cytotox inactive | Wnt3a counter inactive
O=C(C1=C[C@H](c2coc3ccccc3c2=O)C[C@H](OCc2ccc(CO)cc2)O1)N1CCN(Cc2ccc3c(c2)OCO3)CC1	none | Gli-Sufu confirm inactive | SufuKO cytotox inactive | Wnt3a counter inactive
COc1ccc(C(=O)C[n+]2ccc3c(c2)nc(Cc2ccccc2)n3C)cc1	none (no result: LRH-1 inv ag, NCOA1 inh, SRC3 inh, Gli-Sufu block)
O=C(Nc1c(F)cccc1F)c1cnc(N2CCN(c3ccccn3)CC2)c2ccccc12	none
O=C1CCCN1CN1CCCCC1	Gli-Sufu block 99 | Gli-Sufu confirm inactive | SufuKO cytotox inactive | Wnt3a counter inactive
COC(=O)C[C@H]1CC[C@@H]2[C@H](COc3ccc(NC(=O)C(C)C)cc3C(=O)N2C)O1	none (no result: LRH-1 inv ag, NCOA1 inh, SRC3 inh, Gli-Sufu block)
CC(C)(C)n1ncc2c(=O)n(Cc3cccc(Cn4cnc5c(cnn5C(C)(C)C)c4=O)c3F)cnc21	Gli-Sufu block 77 | Gli-Sufu confirm 78 | SufuKO cytotox 38 | Wnt3a counter inactive
CC(C)CCNC(=O)C(C)N(Cc1ccc(F)cc1)C(=O)c1ccc(CN2CCOCC2)o1 (stereo unspecified)	none
COC(=O)C1CN(Cc2ccc(C)cc2)CCS(=O)(=O)N1Cc1cn(Cc2ccccc2)nn1 (stereo unspecified)	none (no result: LRH-1 inv ag, NCOA1 inh, SRC3 inh, Gli-Sufu block)
O=C1c2ccccc2C(=O)c2c1cccc2-n1nnc2ccccc21	none
COc1ccc(C(=O)C2CCN(C(=S)NCCc3ccccc3)CC2)cc1	none
O=C(CCc1ccccc1)N[C@H]1[C@@H](OC(=O)c2cccnc2)CCC[C@@]12C(=O)N(Cc1ccccc1)c1ccccc12	none (no result: LRH-1 inv ag, NCOA1 inh, SRC3 inh, Gli-Sufu block)
COc1ccc(C(=O)NCc2nnc(SCC(=O)Nc3cc(OC)ccc3OC)o2)cc1	none | Gli-Sufu confirm inactive | SufuKO cytotox inactive | Wnt3a counter inactive
Cc1ccc(-n2c(SCC(=O)NN=Cc3c[nH]c4ccccc34)nnc2-c2ccccc2)cc1	none (no result: LRH-1 inv ag, NCOA1 inh, SRC3 inh, Gli-Sufu block)
O=C(Cc1nnc(NC(=O)c2ccccc2)s1)N/N=C/c1ccc(O)cc1	none | Gli-Sufu confirm inactive | SufuKO cytotox inactive | Wnt3a counter inactive
Cc1ccc(NC(=O)c2ccc(S(=O)(=O)NCc3cccnc3)cc2)cc1C	none
CCOC(=O)c1ccc(NC(=O)c2ccc[n+]([O-])c2)cc1	Gli-Sufu block 58 | Gli-Sufu confirm inactive | SufuKO cytotox inactive | Wnt3a counter inactive
O=S(=O)(c1ccc2ccccc2c1)N1CCN(C(=S)Nc2ccc(F)cc2)CC1	none
C=CCC12C=C(OC)C(=O)C(C1=O)C1c3ccccc3CC12 (stereo unspecified)	none (no result: LRH-1 inv ag, NCOA1 inh, SRC3 inh, Gli-Sufu block)
COc1cc2ncnc(NCCc3ccccc3)c2cc1OC	Gli-Sufu block 60 | Gli-Sufu confirm inactive | SufuKO cytotox inactive | Wnt3a counter inactive
COc1ccc(-n2c(-c3ccc(Br)cc3)c[n+]3c2SC(C)C3)cc1 (stereo unspecified)	Gli-Sufu block 76 | Gli-Sufu confirm 85 | SufuKO cytotox 42 | Wnt3a counter inactive
O=C(O)c1cc([N+](=O)[O-])ccc1N1CCCCC1	none
O=C(OCCN1CCN(C2CN(Cc3cn(Cc4ccc([N+](=O)[O-])cc4)nn3)S(=O)(=O)C2)CC1)c1cc2ccccc2o1 (stereo unspecified)	none (no result: LRH-1 inv ag, NCOA1 inh, SRC3 inh, Gli-Sufu block)
COc1ccc(C(=O)c2cc([N+](=O)[O-])ccc2N2CCOCC2)cc1	none | Gli-Sufu confirm 58 | SufuKO cytotox 62 | Wnt3a counter inactive
O=C(C1CCN(CCCc2ccccc2)CC1)N(CCc1ccccc1)Cc1ccccc1	Gli-Sufu block 56.0 | Gli-Sufu confirm inactive | SufuKO cytotox inactive | Wnt3a counter inactive
COc1cc(-c2nnc(SCC(=O)N3C(C)CCCC3C)o2)cc(OC)c1OC (stereo unspecified)	none (no result: LRH-1 inv ag, NCOA1 inh, SRC3 inh, Gli-Sufu block)
CC(C)NS(=O)(=O)c1ccc2c(c1)oc(=O)n2C	Gli-Sufu block 57.2 | Gli-Sufu confirm inactive | SufuKO cytotox inactive | Wnt3a counter inactive
COc1ccc2ccccc2c1C=Nn1c(-c2n[nH]c3c2CCC3)n[nH]c1=S	none (no result: LRH-1 inv ag, NCOA1 inh, SRC3 inh, Gli-Sufu block)
